Compound activity (PubChem)
ELG1 DNA repair – qHTS screen for small molecules that inhibit ELG1-dependent DNA repair in human embryonic kidney (HEK293T) cells expressing luciferase-tagged ELG1; 330,000 compounds, 2.3% hits; Potency, µM (top dose mostly 46.1 µM), for the others: top-dose activity change, negative = inhibition, usual class: inhibitors; HEK293T ELG1-luciferase reporter, luminescence, 16 h; DNA damage induced by 5-fluorouridine; further: on the % scale 0 is the no-effect control and ±100 the full control effect; nearly all actives have a fitted effect of over 55% in size
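Reporter activity after DNA damage by 5-fluorouridine is monitored. Compound-treated cells incubate 16 hr at 37 °C, then ONE-Glo is added for 30 min before luminescence reading.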
Nrf2 ARE act – qHTS of Nrf2 Activators | AID 624171, 2012 | 410,000 compounds, 0.31% hits | Potency, µM (doses to about 46.1 µM), inactives show at the highest dose activation, most hits filed as activators | AREc32 ARE-luciferase reporter (MCF7-derived line), luminescence, 24 h; further: % of control where 0% means no effect; nearly all actives have a fitted effect of over 65% in size
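Luciferase luminescence (Steady-Glo, 30 min at room temperature) served as the read-out of ARE activation in AREc32 cells treated with compounds for 24 hr at 37 deg C.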
Nrf2 block – Nrf2 qHTS screen for inhibitors. 360,000 compounds, 2.1% hits. AID 504444, 2011. Potency, µM (highest dose often 46 µM), inactives show at the top dose activity change, negative = inhibition, usual class: inhibitors. A549 ARE-Fluc reporter, luciferase luminescence, 18-24 h; further: on the % scale 0 is the no-effect control and ±100 the full control effect; nearly all actives have a fitted effect of over 60% in size
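Reporter: ARE-Fluc in A549. Exposure: 18-24 h, 37 °C, 5% CO2, 5% FBS OPTI-MEM. Readouts: fluorescent cytotoxicity (CellTiter-Fluor), then luminescent Nrf2 signal after BugLite.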
A549 viability – Nrf2 qHTS screen for inhibitors: counterscreen for cytotoxicity | A549 ARE-Fluc cells, CellTiter-Fluor viability, 18-24 h | Potency, µM (series often up to 46 µM), for the others: top-dose activity change, negative = cytotoxicity, actives largely listed as inhibitors | 390,000 compounds, 0.16% hits | AID 504648, 2011; further: on the % scale 0 is the no-effect control and ±100 the full control effect
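A549 ARE-Fluc cells in 5% FBS OPTI-MEM, 5000 cells/well, rested 2 h then exposed to compounds in concentration-response for 18-24 h at 37 °C. Viability by CellTiter-Fluor fluorescence (Ex 405/Em 525) after 30 min; luciferase luminescence (BugLite, 15 min, RT) read afterwards.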
* hit, by the source's call; ? = inconclusive; / = no result shown; [ ] = remark or other dose. Compounds with a hit are over-represented: about 3.7% of the library has one in this group of screens. The call rests on the fitted dose curve; in most records, active means well fitted curve in the direction sought with a large enough effect; inconclusive means small, poorly fitted or top-dose-only effect, or another doubt; inactive means no such curve, though single readings can be large; an effect the other way counts as inactive or inconclusive. Potency means the concentration at half of the fitted maximal effect.

SMILES	ELG1 DNA repair	Nrf2 ARE act	Nrf2 block	A549 viability
O=c1[nH]c2cc3c(cc2cc1CN(Cc1ccco1)C(=S)NCC1CCCO1)OCCO3 (stereo not drawn)	1.1%	-1.5%	-27.2%	-9.5%
N#Cc1c(N)nc(N)nc1Nc1ccc(Br)cc1	?	12.6µM*	?	-5.9%
O=C(Cc1ccccc1)Nc1ccc(N2CCOCC2)cc1N1CCOCC1	4.7%	-0.7%	12.5%	-7.1%
CC(C)(C)OC(=O)N1CCCC1C(=O)NC1COC2CC(n3ccc(=O)[nH]c3=O)OC12 (stereo not drawn)	/	/	20.2%	-2.6%
O=C1C(=O)N(c2ccccn2)C(c2ccc(F)cc2)/C1=C(/O)c1ccc(Br)cc1 (stereo not drawn)	28.4%	-1.4%	8.2µM*	-5.5%
COc1ccccc1OCC(=O)Nc1nnc(-c2ccco2)s1	?	11.2µM*	6.9%	11.3%
O=S(=O)(NCc1ccccc1)c1ccc(S(=O)(=O)N(Cc2ccccn2)C2CCCC2)cc1	20.6µM*	-0.5%	?	-19.6%
c1ccc(OCCCCn2cnc3ccccc32)cc1	-0.3%	0.2%	23.1µM*	-17.4%
Cc1ccc(-c2cc(-c3ccco3)c3c(N)c(C(=O)NN)oc3n2)cc1	13µM*	5.4%	8.2µM*	-19.0%
COCCN(CCOC)S(=O)(=O)c1ccc(C(=O)Nc2nnc(C3CC3)o2)cc1	6.8%	0.0%	25.0%	8.8%
CCOc1ccc(/C=C2\SC(=S)NC2=O)cc1OC	38.9%	17.9%	-11.3%	-19.5%
C/C(=N\NC(=O)c1ccc(Cn2cc(Br)cn2)o1)c1cccc(NC(=O)C(C)C)c1	5.8µM*	3.2%	-26.5%	-3.4%
Cc1c(CC(=O)N2CCN(C(=O)C3COc4ccccc4O3)CC2)c(=O)oc2cc(O)cc(O)c12 (stereo not drawn)	?	1.6%	4.9%	8.1%
COc1ccc(/C=C/c2onc(C)c2S(=O)(=O)N2CCC(C(=O)N3CCC(C)CC3)CC2)cc1	?	2.5%	?	-3.5%
O=C1c2ccccc2C(=O)N1CCCCc1cn(C[C@H]2CC[C@H](Cn3cc(CCCCN4C(=O)c5ccccc5C4=O)nn3)O2)nn1	8.2µM*	1.0%	?	-6.5%
CCOC(=O)C(=CNNc1ccccc1)C(=O)OCC	6.51µM*	0.3%	8.2%	4.8%
CCOC(=O)c1c(-c2cccs2)csc1NC(=O)CN(CC)CC	-22.9%	-0.1%	18.4µM*	?
Nc1nc(Nc2ccccc2)nc(NCc2ccco2)c1[N+](=O)[O-]	?	4.8%	-12.1%	-1.5%
CC(=O)N1CCCC1c1nc2ccccc2n1Cc1ccccc1F (stereo not drawn)	/	-0.6%	?	-1.7%
CC(C)(C)c1ccc(C(=O)N2CCCC(c3nc4c(nnn4Cc4cccc(F)c4)c(=O)[nH]3)C2)cc1 (stereo not drawn)	/	0.7%	?	-5.2%
O=C(C1CCC(CNS(=O)(=O)c2ccc(Br)s2)CC1)N1CCN(c2ccccc2)CC1 (stereo not drawn)	/	0.0%	?	-1.1%
NS(=O)(=O)c1ccc2c(c1)C(=NO)c1cc(S(N)(=O)=O)ccc1-2	12.0%	-0.7%	5.2%	-0.2%
COc1cccc(-c2cc(C(F)(F)F)n3ncc(C(=O)N4CCc5ccccc5C4)c3n2)c1	20.6µM*	-0.5%	-0.8%	0.6%
COc1ccccc1C(=O)NNC(=O)c1cccc(Cl)c1	?	?	?	4.8%
CCN1CCN(c2nc3ccccc3nc2C(C#N)C(=O)OCc2ccccc2)CC1 (stereo not drawn)	18.4µM*	3.9%	8.1%	-27.5%
SMILES	ELG1 DNA repair	Nrf2 ARE act	Nrf2 block	A549 viability
CCNc1ccc(C(=O)OCC)cc1NC(=O)c1cccc(S(=O)(=O)N(C)c2ccccc2)c1	7.31µM*	-0.3%	-15.7%	5.8%
COc1ccc(NC(=O)C2(C)CCN2Cc2cccc(OC)c2OC)cc1OC (stereo not drawn)	/	3.5%	/	/
O=C(CSc1ccc2nnc(-c3ccc(Cl)cc3)n2n1)N1CCCc2ccccc21	?	1.6%[9.22 µM]	3.7%	-11.3%
CC(C)CC(C(=O)NC1CCCC1)N(Cc1cccs1)C(=O)c1snc(C(N)=O)c1N (stereo not drawn)	18.4µM*	1.4%	?	-8.8%
CC(C)(C)OC(=O)CNC(=O)c1nc[nH]c1C(=O)N1CCNCC1	17.2%	-1.6%	-0.2%	-1.9%
Cc1ccc(NC(=O)Cc2ccc(-n3c(C)nc4cccnc43)cc2)cc1C	/	1.5%	?	10.5%
CN1CCN(C(=O)CCN2C(=O)/C(=C\c3ccccc3F)SC2=S)CC1	2.4%	17.0%	?	23.1µM*
CC(C)NC(=S)N(CCc1ccncc1)C(C)C	7.7%	-0.5%	?	3.9%
CCOC(=O)C1=NNC(C(=O)c2ccccc2)C1c1ccc(Cl)cc1 (stereo not drawn)	-4.0%	4.2%	?	-8.1%
O=c1c2ccccc2c(-c2ccc(O)cc2)nn1-c1cccc(C(F)(F)F)c1	?	-2.2%	23.1µM*	-1.9%
CN(c1ccccc1)S(=O)(=O)c1cccc(C(=O)Nc2ccc(N3CCOCC3)cc2)c1	18.3µM*	3.8%	14.6µM*	-3.5%
COC(=O)c1cc(NC(=O)CN(c2cccc(OC)c2)S(=O)(=O)c2ccccc2)ccc1Cl	?	2.2%	23.1µM*	-9.8%
CC1Cc2ccccc2N1CC(=O)Nc1ccc(Cl)c(S(=O)(=O)N(C)C)c1 (stereo not drawn)	23.1µM*	-0.6%	2.0%	1.2%
Cc1cc(N(CCO)Cc2ccccc2)n2nc(-c3ccc(C(C)(C)C)cc3)nc2n1	/	-0.3%	?	-12.4%
O=C(Nc1ccccc1)c1cc(C2CCCCN2C(=O)CCc2ccccc2)on1 (stereo not drawn)	/	3.9%	/	/
CC(C)Nc1nc(C#N)nc(Nc2ccccc2)n1	/	/	18.9%	-0.9%
CCOCCCN(Cc1ccco1)C(=O)c1cc2c(=O)[nH]c3ccc(C)cc3c2s1	16.4µM*	7.7%	?	-14.8%
COC(=O)c1nc(NC(=O)c2ccccc2Cl)n[nH]1	?	-0.7%	25.9µM*	-1.6%
CC(=O)c1sc(C(C)(C)C)cc1NC(=O)/C=C/C(=O)O	?	15.8µM*	-19.5%	-0.6%
c1cc(C2CCN(Cc3nc(-c4ccc5c(c4)OCO5)no3)CC2)ccn1	?	2.7%	16.4µM*	-6.6%
CCCCn1nc(C(=O)Nc2ccc(-n3cnnn3)cc2)c2ccccc2c1=O	7.3µM*	-0.2%	-2.1%	-3.6%
CCCOc1ccc(N2C(=O)CC(N3CCN(c4ccc([N+](=O)[O-])cc4)CC3)C2=O)cc1 (stereo not drawn)	2.06µM*	0.3%	?	?
CCOC(=O)C1CC2CC(C1)CN(C(=O)C1CCCCC1)C2 (stereo not drawn)	8.6%	0.9%	10.0%	-1.5%
COc1ccc(S(=O)(=O)N2CCCC(C(=O)Nc3cccnc3)C2)cc1Cl (stereo not drawn)	23.1µM*	3.2%	16.4µM*	-17.7%
